The campaign covered roughly 200,000 compounds. About 520 (0.26%) were called active. This is one part of a sample in which actives are shown more often than they occur. Cut-off read from the data, not from the text of the source: active = activation above about 23%; inactive = the rest.
What follows are molecules tested against Peroxisome proliferator-activated receptor gamma (Homo sapiens) (UniProt P37231) (assay: PPARgamma agonists recruiting SRC-3 coactivator, primary screen, biochemical (AID 731;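 note: 0% = DMSO and 100% = reference agonist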)). Details: biochemical PPARgamma/SRC-3 coactivator recruitment assay; at 8 µM; active compounds read high.
Chain of Peroxisome proliferator-activated receptor gamma (Homo sapiens) (P37231 whole entry, looked up): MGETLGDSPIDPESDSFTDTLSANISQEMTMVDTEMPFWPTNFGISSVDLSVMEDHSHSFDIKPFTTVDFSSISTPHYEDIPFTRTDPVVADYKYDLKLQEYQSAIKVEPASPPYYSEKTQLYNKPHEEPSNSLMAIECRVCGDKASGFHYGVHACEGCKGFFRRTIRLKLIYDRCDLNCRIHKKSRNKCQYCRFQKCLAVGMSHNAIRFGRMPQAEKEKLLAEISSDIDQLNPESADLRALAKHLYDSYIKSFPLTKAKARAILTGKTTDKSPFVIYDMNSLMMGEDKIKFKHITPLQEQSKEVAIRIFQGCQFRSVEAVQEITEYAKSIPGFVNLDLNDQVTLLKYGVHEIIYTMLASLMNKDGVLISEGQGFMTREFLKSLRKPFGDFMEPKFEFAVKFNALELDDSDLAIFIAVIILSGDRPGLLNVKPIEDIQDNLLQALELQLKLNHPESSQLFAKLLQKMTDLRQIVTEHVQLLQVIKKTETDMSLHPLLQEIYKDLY
Cc1ccccc1C1=N/C(=C/c2cccnc2)C(=O)O1 was tested, and the activation was 5.51% (inactive). For COC(=O)Cc1ccc(NC(=S)NCc2ccco2)cc1, the activation was -0.79% (inactive). In the case of O=C(/C=C/Nc1ccccc1)c1cnc(-c2ccccc2)s1, the activation was -4.1% (inactive). For COc1cc(C(=S)N2CCOCC2)cc(OC)c1OC(=O)c1cc([N+](=O)[O-])cc([N+](=O)[O-])c1, the activation was 1.22% (inactive). With CCc1nnc(NS(=O)(=O)c2ccc(NC(=S)NC(=O)c3cccs3)cc2)s1 the activation was 2.44% (inactive). Cc1cnc(C(=O)N2CCCC(C(=O)c3ccc(C(F)(F)F)cc3)C2)cn1 (centres undefined) was tested, and the activation was -0.94% (inactive). With COc1ccc(/C(O)=C2/C(=O)C(=O)N(c3nc(C)c(C)s3)C2c2ccco2)cc1 (centres undefined) the activation was 32.8% (active). CC1CC(C)CN(CCC(=O)Nc2ccc3c(c2)CCC3)C1 (centres undefined) was tested, and the activation was 6.43% (inactive). For CCCCn1nc(C(=O)Nc2ccc(S(=O)(=O)Nc3ncccn3)cc2)c2ccccc2c1=O, the activation was 2.84% (inactive). In the case of NS(=O)(=O)c1ccc(NC(=O)COC(=O)CCc2c[nH]c3ccccc23)cc1, the activation was 1.02% (inactive). In the case of Cc1ccc(C(=O)N/C(=C\c2ccco2)C(=O)N2CCSCC2)cc1C, the activation was -0.93% (inactive). For CCn1c(=O)cc(SCC(=O)NCCC2=CCCCC2)c2ccccc21, the activation was 10.5% (inactive). In the case of CCO/N=C(/C)c1c(O)cc(-c2ccccc2)n(-c2ccccc2)c1=O, the activation was 0.18% (inactive). With CN1CCC(OC(=O)COc2ccc(Cl)cc2Cl)CC1 the activation was -2.65% (inactive). In the case of CCN(CCCNC(=O)CSc1cc(=O)n(C)c2cc(Cl)ccc12)Cc1ccccc1, the activation was 42.4% (active). For NS(=O)(=O)c1ccc(CCNC(=O)c2ccc([N+](=O)[O-])cc2[N+](=O)[O-])cc1, the activation was 6.7% (inactive). For CN(C)c1ccc(C(=S)N2CCN(C(=S)Nc3ccc(Cl)cc3)CC2)cc1, the activation was 2.08% (inactive). Cc1ccc(C2=NN(C(=O)COc3ncnc4ccccc34)C(c3ccco3)C2)cc1 (centres undefined) was tested, and the activation was 6.22% (inactive). With CN(C)N(C)C(=O)C(O)(c1ccccc1)c1ccccc1 the activation was 3.14% (inactive). CCN(CC)c1ccc2c(Nc3ccccc3)c(C=O)c(=O)oc2c1 was tested, and the activation was -1.59% (inactive). In the case of N#Cc1c(-c2ccc(F)cc2)cc(C2CC2)nc1SCC(=O)c1cccs1, the activation was -1.78% (inactive). In the case of Cc1ccc(-c2cc(C(=O)N/N=C/C=C/c3ccccc3)n[nH]2)o1, the activation was -0.56% (inactive). For Cn1c(C(=O)OC(C(=O)NC2CCCCC2)c2ccccn2)cc2sccc21 (centres undefined), the activation was 0.71% (inactive). With O=C(Cn1c(N2CCN(C/C=C/c3ccccc3)CC2)nc2ccccc21)c1ccccc1 the activation was 6.67% (inactive). In the case of CC(=O)c1ccc(-n2nnnc2SCC(=O)N2CCN(C(=O)c3ccco3)CC2)cc1, the activation was 0.9% (inactive). With COc1ccc(-c2nnco2)cc1OC the activation was -2.7% (inactive). O=C(CCc1nnc(CCCCc2ccccc2)o1)NC(c1cccnc1)C(F)(F)F (centres undefined) was tested, and the activation was 0.98% (inactive). With CC(OC(=O)CNS(=O)(=O)/C=C/c1ccccc1)C(=O)Nc1ccc(S(=O)(=O)N2CCCC2)cc1 (centres undefined) the activation was -1.83% (inactive). In the case of COc1cc(OC)c(-n2cc(-c3ccc(Cl)cc3)[nH]c2=O)cc1Cl, the activation was 2.05% (inactive). With CCN(CC)CCCNC(=O)c1cc(-c2cccc(Cl)c2)on1 the activation was -5.33% (inactive). In the case of CCc1nnc(NS(=O)(=O)c2ccc(NS(=O)(=O)c3ccccc3)cc2)s1, the activation was -4.6% (inactive). For O=C(NCc1cccs1)c1ccc(Br)o1, the activation was 1.17% (inactive). In the case of O=C(/C=C/c1ccc(Cl)cc1Cl)NCc1ccco1, the activation was -0.09% (inactive). CC(C(=O)O)n1cnc2sc3c(c2c1=O)CCCC3 (centres undefined) was tested, and the activation was 4.24% (inactive). With COc1ccc(/C=C/C(=O)NC(=S)NN2CCCCC2c2cccnc2)cc1 (centres undefined) the activation was -0.5% (inactive). Cc1nc(N2CCOCC2)c2c(C)c(C(=O)Nc3ccc(C(F)(F)F)cc3)sc2n1 was tested, and the activation was 6.42% (inactive). For Cn1c(=O)cc(SCC(=O)N2CCN(C(=O)c3ccco3)CC2)c2ccccc21, the activation was 82.2% (active). For Cc1nc2ccccc2cc1OCc1ccc(F)cc1, the activation was 4.08% (inactive). For COc1ccc(N2CCN(CCCNC(=O)C3CCN(S(=O)(=O)N4CCOCC4)CC3)CC2)cc1, the activation was -2.17% (inactive). For Cc1nc2ccccn2c1C(=O)NN=C1CCN(C)CC1, the activation was -4.87% (inactive). Fc1ccc(COc2cccc(-c3n[nH]c(=S)o3)c2)cc1 was tested, and the activation was 29.3% (active). COc1cccc(-n2c(=S)sc3c(=O)n(-c4ccccc4OC)c(SCC4OCCO4)nc32)c1 was tested, and the activation was -1.02% (inactive). For COc1cc(/C=C/C2=CC(C)(C)NC(=S)N2)cc(OC)c1OC, the activation was -3.19% (inactive). With COc1ccc(S(=O)(=O)N2CCOCC2)c(C)c1C the activation was 13.6% (inactive). O=C(NCc1ccco1)c1cc(-c2cccnc2)nc2ccc(Cl)cc12 was tested, and the activation was 7.42% (inactive). CCCOc1ccc(N/C=C/C(=O)C(C)(C)C)cc1 was tested, and the activation was 0.22% (inactive). For CCN(CC)CCCNC(=O)CCc1ccccc1, the activation was 4% (inactive). In the case of Cc1cc[n+](-c2[nH]c(=O)sc2/C=N/NC(=O)c2ccccc2[O-])cc1C, the activation was 1.17% (inactive). With COC(=O)CCc1sc(Nc2ccc(Br)cc2)nc1-c1ccc(OC)cc1 the activation was 4.66% (inactive). For CN1CCN(c2ccc(S(=O)(=O)Nc3ccccc3)cc2[N+](=O)[O-])CC1, the activation was 8.11% (inactive). For COCCN(C(=O)CCC(=O)Nc1nccs1)C(C(=O)NC(C)(C)C)c1ccc(Cl)cc1 (centres undefined), the activation was 8.27% (inactive). With O=C(COC(=O)/C(=C/c1cccs1)c1cccs1)NCc1ccccc1Cl the activation was 3.76% (inactive). For Cc1cccc(NC(=O)c2cc([N+](=O)[O-])ccc2N2CCN(C)CC2)c1, the activation was 4.61% (inactive). In the case of COc1ccc(N(C)S(=O)(=O)c2cccc3nsnc23)cc1, the activation was -0.54% (inactive). In the case of CC(C)C(c1nnnn1C(C)(C)C)N1CCN(Cc2cccnc2)CC1 (centres undefined), the activation was 4.42% (inactive). With CCOC(=O)C1CCN(C(=O)c2ccccc2N(C)S(=O)(=O)c2ccccc2)CC1 the activation was 0.82% (inactive). For CCOc1cc(/C=N/NC(=O)c2ccc(CSc3nncn3C)cc2)ccc1OCC(=O)N1CCOCC1, the activation was -1.91% (inactive). For CCOc1ccc(CCNC(=O)CSc2cc(=O)n(C)c3ccc(Cl)cc23)cc1OCC, the activation was 10.2% (inactive). For CNc1ccc(NC(C)=O)cc1[N+](=O)[O-], the activation was -3.86% (inactive). O=C(CNC(=O)C(c1ccccc1)c1ccccc1)N/N=C\c1ccc2c(c1)OCO2 was tested, and the activation was -7.73% (inactive). In the case of O=C(O)CCCCOn1ccnc1, the activation was -4.37% (inactive). CNC(=S)N1N=C(c2ccccc2)CC1c1ccc(Br)cc1 (centres undefined) was tested, and the activation was 34.4% (active). With COc1ccc(-c2nnc3ccc(SCc4ccccc4)nn23)cc1 the activation was 3.96% (inactive). In the case of COc1ccc2c(Cl)c(-c3nnco3)sc2c1, the activation was 33.2% (active). In the case of CCS(=O)(=O)Nc1cccc(-c2cc(-c3ccccc3)c3cc(C)ccc3n2)c1, the activation was -3.81% (inactive). In the case of CCOc1ccc(/C=N/NC(=O)C(C)Sc2ccccn2)cc1OCC (centres undefined), the activation was 4.85% (inactive). With O=C(CN1C(=O)NC2(CCCC2)C1=O)Nc1ccc(F)c(F)c1F the activation was 0.63% (inactive). With [O-][n+]1onc2c1CCc1[nH]c(-c3ccccc3)nc1-2 the activation was 0.76% (inactive). In the case of CCNCCC(=O)N1c2ccccc2Sc2ccc(NC(=O)OCC)cc21, the activation was -12.4% (inactive). Cc1cc(C)nc(NC(=O)c2cccc([N+](=O)[O-])c2)c1 was tested, and the activation was 2.34% (inactive). For CCOC(=O)c1ccc(COC(=O)CCc2nc(-c3ccccc3)c(-c3ccccc3)o2)cc1, the activation was -0.63% (inactive). For CC(C)(C)c1ccc(/C=C/C(=O)Nc2ncccn2)cc1, the activation was -0.41% (inactive). With O=[N+]([O-])c1ccc(Sc2n[nH]c(-c3ccco3)n2)nc1 the activation was 2.58% (inactive). For CC(=O)c1sc2nc(SCC(=O)N3CCCCC3)[nH]c(=O)c2c1C, the activation was 32.9% (active). CCCCC1N2CC3([N+](=O)[O-])CN1CC([N+](=O)[O-])(C2)C3(C)C (centres undefined) was tested, and the activation was 3.26% (inactive). O=C1C2C3C=CC(C4CC34)C2C(=O)N1c1nccs1 (centres undefined) was tested, and the activation was -3% (inactive). For CN1CCN(C(=O)/C(=C\c2cccs2)NC(=O)c2cccs2)CC1, the activation was -1.89% (inactive). For CCC(C)N(C)C1CCN(C(=S)Nc2ccc(OC)cc2)CC1 (centres undefined), the activation was -0.62% (inactive). For O=C(O)Cc1sc(-c2ccc(C(=O)O)cc2)nc1-c1ccccc1, the activation was 8.03% (inactive). For CCOc1ccc(NC(=O)CSc2ncnc3c2sc2ccccc23)cc1, the activation was 23.1% (active). Cc1ccc(NC(=O)c2sc3nc(N)c(C#N)cc3c2N)cc1 was tested, and the activation was 1.84% (inactive). In the case of O=C(C1CCN(C2CCN(Cc3ccc4cc(F)ccc4n3)CC2)CC1)N1CCCC1, the activation was 3.24% (inactive). For CC(=O)n1cc([C@@H]2C=C(C(=O)N3CCN(Cc4ccc5c(c4)OCO5)CC3)O[C@H](OCc3ccc(CO)cc3)C2)c2ccccc21, the activation was -1.58% (inactive). With Cc1ccc2[nH]c3c(=O)n(Cc4ccccn4)cnc3c2c1 the activation was 8.8% (inactive). For COc1cc(NS(=O)(=O)c2ccc(NC(=O)c3ccc(S(=O)(=O)N4CCCCC4)cc3)cc2)ncn1, the activation was -0.22% (inactive). In the case of Cc1cc(C)c2nc(N3CCCC3)c(C#N)cc2c1, the activation was -3.43% (inactive). With COc1cc(C(=S)N2CCOCC2)ccc1O the activation was 6.53% (inactive). In the case of C=CCC(CC=C)(C(N)=O)c1ccccc1, the activation was -2.8% (inactive). In the case of COc1cccc(NC(=O)CN(C)CC(=O)Nc2ccc3c(c2)CCC3)c1, the activation was 0.47% (inactive). For Cc1cccc2cc(C#N)c(N3CCCC3)nc12, the activation was -13.8% (inactive). With CCOC(=O)C1CCN(C(=O)CSc2cc(=O)n(C)c3ccccc23)CC1 the activation was 63.4% (active). CCN(CC)c1ccc2cc(C(=O)O)c(=O)oc2c1 was tested, and the activation was 1.62% (inactive). For CCc1ccc(C(=O)OCC(=O)Nc2cccc(S(=O)(=O)NC3=NCCCCC3)c2)cc1, the activation was -1.75% (inactive). For CCN(/N=C/c1ccc(N(C)C)cc1)c1nc2ccccc2[nH]1, the activation was 16.6% (inactive).
